# Data as given in PubChem BioAssay (Tox21).
# Records with an inconclusive call do not appear. The source made the active and inactive calls. Unless noted, the call rests on the fitted dose curve.
# Experiment: qHTS assay to identify small molecule agonists of the NFkB signaling pathway - cell viability counter screen (AID 1159515); further: nearly all actives have a fitted effect of over 55% in size
# Conditions: NFkB-bla ME-180 viability, CellTiter-Glo luminescence, 5 h; series mostly up to 61 µM
# How it was run: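 NFkB-bla ME-180 cells, 2,000/well, plated overnight at 37 C; compound added for 5 hr at 37 C. Viability read in the same wells as the bla reporter, by CellTiter-Glo luminescence after 30 min at room temperature.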
row,Compound,outcome
1,NNc1ccccc1,inactive
2,CN(C)NC(=O)CCC(=O)O,inactive
3,CC(=O)C1CCOC1=O (stereo not given),inactive
4,CN(C)C(=O)C(c1ccccc1)c1ccccc1,inactive
5,CN1C(=O)CCS(=O)(=O)C1c1ccc(Cl)cc1 (stereo not given),inactive
6,Cc1ccc(O)c(C)c1,inactive
7,O=C(O)C1C(C(=O)O)C2(Cl)C(Cl)=C(Cl)C1(Cl)C2(Cl)Cl (stereo not given),inactive
8,Nc1ccc([As](=O)(O)O)cc1,inactive
9,CNC(=O)Oc1cccc2ccccc12,inactive
10,O=[N+]([O-])c1ccc(Cl)c(Cl)c1,inactive
11,CNC(=O)O/N=C/C(C)(C)S(C)(=O)=O,inactive
12,CCCCC(CC)C(=O)Cl (stereo not given),inactive
13,CCNc1nc(Cl)nc(NC(C)C)n1,inactive
14,C=C(C)C(=O)OCC(CC)CCCC (stereo not given),inactive
15,Cc1ccc(N)cc1,inactive
16,Cc1cc(Cl)ccc1OC(C)C(=O)O (stereo not given),inactive
17,Cc1cccc(N)c1C,inactive
18,CCOP(=S)(OCC)Oc1cc(C)nc(C(C)C)n1,inactive
19,OCC(O)CCl (stereo not given),inactive
20,Oc1c(Br)cc(Br)cc1Br,inactive
21,Cc1cccc(C)c1N,inactive
22,O=C(O)C(Br)Br,inactive
23,Cc1ccccc1N,inactive
24,CN(C)C(=O)Cl,inactive
25,COC(C)(C)CCCC(C)C/C=C/C(C)=C/C(=O)OC(C)C (stereo not given),inactive
26,Cc1cccc(C)c1NC(=O)CN1CCCC1=O,inactive
27,Oc1ccc(Cl)cc1,inactive
28,CC(C)(C)C(=O)CCl,inactive
29,Nc1cc(Cl)cc(Cl)c1,inactive
30,CSc1nnc(C(C)(C)C)c(=O)n1N,inactive

# Experiment: qHTS assay to identify small molecule agonists of the endoplasmic reticulum stress response signaling pathway (AID 1159516; active means well fitted activation curve with a large enough effect in the signal ratio in the repeat runs, not every such curve was filed as active; the % refers to the signal ratio)
# Conditions: ESRE-bla HeLa, ER stress beta-lactamase reporter, 5 h; series mostly up to 61 µM
# How it was run: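 CellSensor ESRE-bla HeLa cells, 1,500 per well, plated overnight, then exposed to compounds for 5 hr at 37 C. Beta-lactamase reporter read with LiveBLAzer B/G FRET substrate after 2 hr at room temperature, 405 nm excitation, 460 and 530 nm emission.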
row,Compound,outcome
1,NNc1ccccc1,inactive
2,CN(C)NC(=O)CCC(=O)O,inactive
3,CC(=O)C1CCOC1=O (stereo not given),inactive
4,CN(C)C(=O)C(c1ccccc1)c1ccccc1,inactive
5,CN1C(=O)CCS(=O)(=O)C1c1ccc(Cl)cc1 (stereo not given),inactive
6,Cc1ccc(O)c(C)c1,inactive
7,O=C(O)C1C(C(=O)O)C2(Cl)C(Cl)=C(Cl)C1(Cl)C2(Cl)Cl (stereo not given),inactive
8,Nc1ccc([As](=O)(O)O)cc1,inactive
9,CNC(=O)Oc1cccc2ccccc12,inactive
10,O=[N+]([O-])c1ccc(Cl)c(Cl)c1,inactive
11,CNC(=O)O/N=C/C(C)(C)S(C)(=O)=O,inactive
12,CCCCC(CC)C(=O)Cl (stereo not given),inactive
13,CCNc1nc(Cl)nc(NC(C)C)n1,inactive
14,C=C(C)C(=O)OCC(CC)CCCC (stereo not given),inactive
15,Cc1ccc(N)cc1,inactive
16,Cc1cc(Cl)ccc1OC(C)C(=O)O (stereo not given),inactive
17,Cc1cccc(N)c1C,inactive
18,CCOP(=S)(OCC)Oc1cc(C)nc(C(C)C)n1,inactive
19,OCC(O)CCl (stereo not given),inactive
20,Oc1c(Br)cc(Br)cc1Br,inactive
21,Cc1cccc(C)c1N,inactive
22,O=C(O)C(Br)Br,inactive
23,Cc1ccccc1N,inactive
24,CN(C)C(=O)Cl,inactive
25,COC(C)(C)CCCC(C)C/C=C/C(C)=C/C(=O)OC(C)C (stereo not given),inactive
26,Cc1cccc(C)c1NC(=O)CN1CCCC1=O,inactive
27,Oc1ccc(Cl)cc1,inactive
28,CC(C)(C)C(=O)CCl,inactive
29,Nc1cc(Cl)cc(Cl)c1,inactive
30,CSc1nnc(C(C)(C)C)c(=O)n1N,inactive
